Rows were chosen to be rich in hits. Some 1.1% of all compounds tested hit in one or more screens of this group.
HTR5A ag – activates human HTR5A in OPRM1-OPRD1 agonist counter-screen. activation, % at 9.3 µM. P47898. 340,000 tested, 0.61% active. AID 504692. HTR5A agonist assay, luminescence, cell-based; in the data active = activation mostly above about 9.5%, no sharp cut-off; inactive = mostly below about 7.6%;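 also: 0% = cells with vehicle only and 100% = reference agonist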
HTR5A inv ctr – inverse agonist of human HTR5A in OPRM1-OPRD1 counter-screen. P47898. HTR5A cell line, luminescence, inverse agonism. inhibition, % at 9.3 µM. 340,000 tested, 0.083% active; in the data active = inhibition mostly above about 23%, no sharp cut-off; inactive = mostly below about 18%;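 also: 0% = cells with DMSO and 100% = no-cell wells with DMSO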
MOR-DOR ag – OPRM1-OPRD1 heterodimerization agonism. 340,000 tested, 0.3% active. cells, luminescence. AID 504326. P35372+P41143. activation, % at 9.3 µM; in the data active = activation above about 18%;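 also: 0% = vehicle-treated cells and 100% = reference agonist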
Target sequence (P35372 whole entry, looked up): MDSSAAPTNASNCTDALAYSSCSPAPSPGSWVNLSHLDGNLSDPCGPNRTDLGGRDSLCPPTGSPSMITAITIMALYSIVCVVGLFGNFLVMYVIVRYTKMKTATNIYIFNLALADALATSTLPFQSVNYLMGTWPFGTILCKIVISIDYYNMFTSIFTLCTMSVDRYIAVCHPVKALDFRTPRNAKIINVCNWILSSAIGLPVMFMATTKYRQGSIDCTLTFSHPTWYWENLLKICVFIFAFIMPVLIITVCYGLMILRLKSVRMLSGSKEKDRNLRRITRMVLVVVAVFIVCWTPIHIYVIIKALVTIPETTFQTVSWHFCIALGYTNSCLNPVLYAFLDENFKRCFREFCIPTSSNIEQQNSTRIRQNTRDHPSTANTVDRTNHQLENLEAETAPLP
Target sequence (P41143 whole entry, looked up): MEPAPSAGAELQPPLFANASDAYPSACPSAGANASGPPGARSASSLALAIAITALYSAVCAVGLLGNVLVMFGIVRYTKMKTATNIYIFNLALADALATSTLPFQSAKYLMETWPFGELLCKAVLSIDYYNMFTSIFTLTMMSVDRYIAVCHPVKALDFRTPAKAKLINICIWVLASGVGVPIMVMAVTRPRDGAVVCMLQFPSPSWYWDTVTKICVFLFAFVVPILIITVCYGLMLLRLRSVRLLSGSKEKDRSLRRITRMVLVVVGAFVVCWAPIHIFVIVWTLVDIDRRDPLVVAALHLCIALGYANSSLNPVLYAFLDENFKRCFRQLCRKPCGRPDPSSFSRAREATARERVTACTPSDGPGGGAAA
OPRM1-OPRD1 inv – inverse agonists of human mu-delta opioid receptor heterodimerization | P35372+P41143 | cell-based MOR-DOR heterodimer luminescence, inverse agonism | inhibition, % at 9.3 µM | 340,000 tested, 0.21% active; in the data active = inhibition above about 22%, passing the limit was not always enough;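 also: 0% = cells with DMSO and 100% = wells without cells with DMSO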
Numbers without * were called inactive.

SMILES	HTR5A ag	HTR5A inv ctr	MOR-DOR ag	OPRM1-OPRD1 inv
O=S(=O)(Cc1ccc(Cl)cc1)N1CCN(c2ncccn2)CC1	-2	-11	0	2
COc1ccc(CCC(=O)Nc2ccc(Cn3ccnc3)cc2)cc1	6	-16	-1	3
Cc1cnc(NC(=O)CC2OC(=O)c3ccccc32)s1 (stereo not drawn)	8	-22	-1	9
COc1cc(C(=O)NCCCOC(C)C)ccc1OC1CCN(C(C)=O)CC1	2	-6	-1	3
O=C(CNC(=O)CNC(=O)c1ccc(Cl)cc1Cl)NCc1cccc(Cl)c1	-3	3	-1	6
CCOC(CNC(=O)C1CCN(S(=O)(=O)c2ccc3nc4c(c(C(=O)O)c3c2)CCCCC4)CC1)OCC	0	-8	-2	12
CNC(=S)N1CCn2cccc2C1c1ccc(F)cc1 (stereo not drawn)	8.0*	-20	0	-1
O=C(Nc1ccc2oc(=O)ccc2c1)c1ccc(-c2ccccc2[N+](=O)[O-])o1	14*	5	27*	-144
O=C(NC1CCCCC1)NC1(C(=O)NCCCN2CCOCC2)CCCCC1	11*	-4	-2	11
O=C1Nc2ccccc2/C1=N/N=C/c1cccc(O)c1	3	19	-1	5
COc1ccc(-c2csc(NC(=O)C3=NN(c4ccccc4)C(=O)CC3)n2)cc1	10*	-27	-1	7
Cc1ccc(Cn2ccsc2=NC(=O)CCl)cc1	92*	-46	59*	-294
O=C(CSc1n[nH]c(-c2ccco2)n1)Nc1ccc(Br)cc1	-4	16	-3	17
Cc1cc(NC(=O)c2ccc(COc3ccccc3Cl)o2)no1	9.7*	-12	3	-15
CC1CC(=O)N(CC(=O)Nc2ccc(Br)cc2)c2ccccc2S1(=O)=O (stereo not drawn)	-2	10	-3	16
CCOc1ncccc1C(=O)Nc1cc(S(=O)(=O)N2CCCCC2)ccc1OC	1	-4	-2	9
O=C(COC(=O)c1ccc2c(=O)n3c(nc2c1)CCC3)Nc1ccccc1F	11*	-30	0	1
CCC(=O)Nc1nc2ccccc2n1Cc1ccc(Cl)cc1	14*	-38	0	2
O=[N+]([O-])c1ccc(S(=O)(=O)Nc2ccc(S(=O)(=O)N3CCCC3)cc2)cc1	0	6	1	-6
COc1ccc2nc(C)cc(N/N=C/c3ccccc3)c2c1	-2	-4	21*	-83
CCN(CCCNC(=O)C1CCN(S(=O)(=O)c2cnc[nH]2)CC1)c1cccc(C)c1	11*	-8	0	-1
C=CCOc1ccc(/C=N/NC(=O)c2c(C)nc3ccc(Cl)cn23)cc1	11*	-40	15	-70
COc1cc2c(cc1NC(=O)C(C)OC(=O)c1ccc(S(=O)(=O)Nc3ccccc3Cl)cc1)oc1ccccc12 (stereo not drawn)	13*	-33	-2	12
CCc1ccc2[nH]c(=O)c(-c3ccccc3)c(O)c2c1	1	-5	-2	12
Cc1ccc(-c2nn(-c3ccc(F)cc3)cc2C(=O)NCCCN2CCCC2=O)cc1	1	-4	-1	6
SMILES	HTR5A ag	HTR5A inv ctr	MOR-DOR ag	OPRM1-OPRD1 inv
CCC(=O)c1ccc(OCC(O)CNC(C)c2ccccc2)cc1 (stereo not drawn)	1	-5	2	-13
CCCCN(C)CCNC(=O)c1ccc2c(c1)NC(=O)C(N1CCCCC1)S2 (stereo not drawn)	12*	-25	-1	3
CCOc1ccc(NC(=O)CSc2nc3c([nH]c4ccccc43)c(=O)n2C)cc1	-5	16	-1	6
CCOC(=O)c1cc(-c2ccccc2)n(CCC(=O)NC(C)CC)c1C (stereo not drawn)	11*	30	-1	5
COc1ccc(N(C(=O)CCl)C(C(=O)NCCc2ccccc2)c2cccs2)cc1Cl (stereo not drawn)	54*	-145	66*	-394
O=C(O)CC(Cc1ccc(Cl)cc1)C(=O)Nc1ccccc1 (stereo not drawn)	10*	-38	-1	7
O=C(CSc1nnc(-c2ccccc2)n1-c1ccc(Cl)cc1)N/N=C/c1ccccc1C(=O)O	12*	-15	1	-5
COc1cc(S(=O)(=O)Nc2cccc3cn[nH]c23)c(OC)cc1Cl	0	8	-1	3
COc1ccc(Cc2nc(-c3ccc(-n4cccc4)cc3)no2)cc1OC	11*	-32	1	-5
COC(=O)C(C(C)C)N(Cc1cc(OC)cc(OC)c1)S(=O)(=O)CCl (stereo not drawn)	3	-11	-1	5
N#C/C(=C/c1ccco1)C(N)=S	1	12	0	-3
